The list is not random: actives were taken first. Their share in the collection is about 3.4%.
TEAD-YAP block: TEAD-YAP interaction inhibition; HEK-TIYL cells, TEAD-Gal4/YAP UAS-luciferase luminescence; inhibition, % at 9.12 µM; 1.4% of 640,000 active; AID 1259422; in the data active = inhibition above about 32%
FBW7 activator: human FBW7 E3 ligase activation, primary screen | AlphaScreen FBW7–phospho-cyclin E peptide binding, activator screen | normalized activity (activation), % at 26.1 µM | 0.13% of 650,000 active | AID 1259310; in the data active = normalized activity above about 1.9%;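 note: purified mutant Fbw7 with reduced substrate affinity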
Target sequence (Q969H0 whole entry, looked up): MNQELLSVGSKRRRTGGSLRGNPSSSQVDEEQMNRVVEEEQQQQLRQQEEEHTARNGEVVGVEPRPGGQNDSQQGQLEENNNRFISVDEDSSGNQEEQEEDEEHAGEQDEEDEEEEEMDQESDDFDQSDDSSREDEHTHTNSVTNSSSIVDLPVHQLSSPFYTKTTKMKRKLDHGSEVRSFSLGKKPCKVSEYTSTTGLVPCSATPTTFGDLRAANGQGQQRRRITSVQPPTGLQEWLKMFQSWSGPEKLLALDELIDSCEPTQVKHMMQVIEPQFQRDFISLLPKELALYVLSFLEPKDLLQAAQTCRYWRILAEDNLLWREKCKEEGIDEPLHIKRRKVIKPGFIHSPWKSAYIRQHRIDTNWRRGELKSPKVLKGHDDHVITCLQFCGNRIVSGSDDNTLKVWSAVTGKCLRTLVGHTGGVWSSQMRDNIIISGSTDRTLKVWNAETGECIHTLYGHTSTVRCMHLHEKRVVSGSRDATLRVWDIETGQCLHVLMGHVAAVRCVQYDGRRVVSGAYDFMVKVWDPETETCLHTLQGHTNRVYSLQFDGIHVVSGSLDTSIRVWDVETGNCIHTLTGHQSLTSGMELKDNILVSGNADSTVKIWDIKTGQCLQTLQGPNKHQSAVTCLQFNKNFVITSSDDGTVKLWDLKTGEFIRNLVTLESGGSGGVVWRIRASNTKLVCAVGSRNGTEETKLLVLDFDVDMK
MITF primary: human MITF inhibition, primary screen. 0.91% of 650,000 active. O75030. AlphaScreen MITF homodimerization, bead proximity signal. AID 1259374. inhibition, % at 2.6 µM; in the data active = inhibition above about 50%
GPR151 ag: activates the human receptor GPR151 | Q8TDV0 | activation, % at 11.2 µM | PathHunter beta-arrestin GPR151 cells, luminescence | 1% of 650,000 active; in the data active = activation above about 4.9%
A number is an active result.

CC1(C)CC(=O)C2=C(C1)NC(=S)NC2c1ccccc1 (centres undefined) was read as TEAD-YAP block 55, FBW7 activator inactive, MITF primary inactive and GPR151 ag inactive.
O=C1OCC2=C1C(c1ccc(F)cc1)c1cc3c(cc1N2)OCCO3 (centres undefined) was read as TEAD-YAP block 53, FBW7 activator inactive, MITF primary inactive and GPR151 ag inactive.
For O=C1N=C(N2CCCC(CO)C2)S/C1=C/c1cccc2ccccc12 (centres undefined) the results were TEAD-YAP block 61, FBW7 activator inactive, MITF primary inactive and GPR151 ag inactive.
For COC(=O)c1ccc(C(=O)OC)c(NS(=O)(=O)c2cc(Cl)ccc2Cl)c1 the results were TEAD-YAP block inactive, FBW7 activator inactive, MITF primary inactive and GPR151 ag inactive.
COC(=O)/C=C1\S/C(=N\N=C\c2ccc3c(c2)OCO3)NC1=O was read as TEAD-YAP block inactive, FBW7 activator inactive, MITF primary inactive and GPR151 ag inactive.
`CCCCNCCOCCOc1cccc(C(C)C)c1` gave TEAD-YAP block inactive, FBW7 activator inactive, MITF primary inactive and GPR151 ag inactive.
Cc1ccc(C(=O)N/N=C/c2c(O)ccc3ccccc23)cn1 was read as TEAD-YAP block 80.2, FBW7 activator inactive, MITF primary 55.2 and GPR151 ag inactive.
For CCOC(=O)N1CCN(Cc2ccc3c(c2)OCO3)CC1 the results were TEAD-YAP block inactive, FBW7 activator inactive, MITF primary inactive and GPR151 ag inactive.
`CCOC(=O)CCCCC(=O)c1[nH]c(=O)[nH]c1CSC(=N)N` gave TEAD-YAP block inactive, FBW7 activator inactive, MITF primary inactive and GPR151 ag inactive.
Screening CN(C)c1ccc(Nc2nc(N3CCOCC3)c3ccccc3n2)cc1 returned TEAD-YAP block 41.6, FBW7 activator inactive, MITF primary inactive and GPR151 ag inactive.
For Cc1ccc(-c2nc3cc(NC(=O)c4cccnc4)ccc3o2)cc1Cl the results were TEAD-YAP block inactive, FBW7 activator inactive, MITF primary inactive and GPR151 ag inactive.
`Fc1ccc(-c2cn3c4c(sc3n2)CCCC4)cc1` gave TEAD-YAP block 52, FBW7 activator inactive, MITF primary inactive and GPR151 ag inactive.
CCOC(=O)c1c(-c2ccc(OC)cc2)csc1NC1=NS(=O)(=O)c2ccccc21 was read as TEAD-YAP block inactive, FBW7 activator inactive, MITF primary inactive and GPR151 ag inactive.
For COC(=O)c1ccc(C(=O)OC)c(S(=O)(=O)Nc2cc(OC)c(Cl)cc2OC)c1 the results were TEAD-YAP block 45, FBW7 activator inactive, MITF primary inactive and GPR151 ag inactive.
CC(=O)c1ccc(OCC(=O)NCC2Cc3c(F)ccc(-c4ccncc4)c3O2)cc1 (centres undefined) was read as TEAD-YAP block 32.8, FBW7 activator inactive, MITF primary inactive and GPR151 ag inactive.
O=C(COc1cccc(Cl)c1)N/N=C\c1ccncc1 was read as TEAD-YAP block inactive, FBW7 activator inactive, MITF primary inactive and GPR151 ag inactive.
Screening CCCCOc1ccc(CSCCN)cc1 returned TEAD-YAP block 46.5, FBW7 activator inactive, MITF primary inactive and GPR151 ag inactive.
CC(=O)Nc1nnc(-c2cccc([N+](=O)[O-])c2)s1 was read as TEAD-YAP block inactive, FBW7 activator inactive, MITF primary inactive and GPR151 ag inactive.
`CC(=O)Oc1cccc2ccc(/C=C/c3ccc4c(c3)OCO4)nc12` gave TEAD-YAP block 78, FBW7 activator inactive, MITF primary inactive and GPR151 ag inactive.
For COc1cc(Nc2nccn3c(-c4ccc(C)cc4)cnc23)cc(OC)c1OC the results were TEAD-YAP block 46, FBW7 activator inactive, MITF primary inactive and GPR151 ag inactive.
Screening N/C(=N\O)c1ccc(NC(=O)c2ccccn2)cc1 returned TEAD-YAP block 32.1, FBW7 activator inactive, MITF primary inactive and GPR151 ag inactive.
`CC1SC(C)C(=O)N(CC(=O)Nc2cccc3ccccc23)C1=O` (centres undefined) gave TEAD-YAP block inactive, FBW7 activator inactive, MITF primary inactive and GPR151 ag inactive.
CN(C)c1ccc(/C=N/NC(=O)c2[nH]ncc2Br)cc1 was read as TEAD-YAP block 32, FBW7 activator inactive, MITF primary inactive and GPR151 ag inactive.
CN(C)c1ccc(C(=O)N/N=C/c2ccc(Br)cc2)cc1 was read as TEAD-YAP block inactive, FBW7 activator inactive, MITF primary inactive and GPR151 ag inactive.

High-throughput results from PubChem BioAssay.
